# Results from PubChem BioAssay (NCATS).
# Unmarked numbers belong to inactive results. Inconclusive results are not listed. Calls of active or inactive are those of the source. Unless noted, the call rests on the fitted dose curve; in most records, active means well fitted curve in either direction with a large enough effect (not every such curve was filed as active); inconclusive means small, poorly fitted or top-dose-only effect, or another doubt; inactive means flat fitted curve, though single readings scatter.
# How the values were obtained:
# [1] = target: Lysosomal acid glucosylceramidase (Homo sapiens) (UniProt P04062); experiment: Glucocerebrosidase-p2 (AID 348; in the data active means potency below about 10 µM; further: potency means the concentration at half of the fitted maximal effect); settings: purified GBA, blue fluorogenic substrate, 40 min
# Chain of Lysosomal acid glucosylceramidase (Homo sapiens) (P04062 whole entry, looked up): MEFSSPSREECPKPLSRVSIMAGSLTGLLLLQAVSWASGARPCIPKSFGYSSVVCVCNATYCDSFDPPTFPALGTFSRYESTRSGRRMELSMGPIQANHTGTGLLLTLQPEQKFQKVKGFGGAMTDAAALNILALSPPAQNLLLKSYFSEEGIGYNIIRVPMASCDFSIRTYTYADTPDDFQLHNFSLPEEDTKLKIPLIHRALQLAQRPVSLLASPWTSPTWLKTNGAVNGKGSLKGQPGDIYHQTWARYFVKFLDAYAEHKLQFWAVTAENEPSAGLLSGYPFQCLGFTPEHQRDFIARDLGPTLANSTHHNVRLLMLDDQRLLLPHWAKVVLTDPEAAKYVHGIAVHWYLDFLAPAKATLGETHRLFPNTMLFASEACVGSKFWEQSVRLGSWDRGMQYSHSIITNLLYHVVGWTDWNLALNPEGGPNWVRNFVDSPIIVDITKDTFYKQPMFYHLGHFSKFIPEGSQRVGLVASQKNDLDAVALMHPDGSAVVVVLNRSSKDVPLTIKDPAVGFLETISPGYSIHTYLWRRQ
# How it was run: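 Compounds titrated from 0.6 nM upwards against 0.2 nM enzyme in pH 5.9 citric acid/KH2PO4, taurocholate, tween-20; blue fluorogenic substrate 80 uM, 40 min room temperature, stopped and read Ex 365/Em 440 for AC50.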
# [2] = AP1 Signaling Pathway (AID 357); settings: ME-180 AP-1-bla reporter, EGF-induced, beta-lactamase ratio, 5 h; at 7.69 µM (top of the series) unless noted; further: on the % scale 0 is the no-effect control and ±100 the full control effect
# How it was run: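 Titration-series screen for positive or negative modulators of EC50 EGF-induced signaling in ME-180 cells carrying an AP-1-driven beta-lactamase reporter. After 5 hours at 37 degrees Celsius, CCF4 460nm/530nm emission ratio gave %Activity; AC50 values derived.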
# [3] = target: Cytochrome P450 1A2 (Homo sapiens) (UniProt P05177); experiment: p450-cyp1a2 (AID 410; calls by dose curve; further: potency means the concentration at half of the fitted maximal effect;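 on activity change, negative = inhibition: -100% = full effect of reference inhibitor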); settings: recombinant CYP1A2, luciferin-ME demethylation, luminescence; series mostly up to 11.4 µM
# Chain of Cytochrome P450 1A2 (Homo sapiens) (P05177 whole entry, looked up): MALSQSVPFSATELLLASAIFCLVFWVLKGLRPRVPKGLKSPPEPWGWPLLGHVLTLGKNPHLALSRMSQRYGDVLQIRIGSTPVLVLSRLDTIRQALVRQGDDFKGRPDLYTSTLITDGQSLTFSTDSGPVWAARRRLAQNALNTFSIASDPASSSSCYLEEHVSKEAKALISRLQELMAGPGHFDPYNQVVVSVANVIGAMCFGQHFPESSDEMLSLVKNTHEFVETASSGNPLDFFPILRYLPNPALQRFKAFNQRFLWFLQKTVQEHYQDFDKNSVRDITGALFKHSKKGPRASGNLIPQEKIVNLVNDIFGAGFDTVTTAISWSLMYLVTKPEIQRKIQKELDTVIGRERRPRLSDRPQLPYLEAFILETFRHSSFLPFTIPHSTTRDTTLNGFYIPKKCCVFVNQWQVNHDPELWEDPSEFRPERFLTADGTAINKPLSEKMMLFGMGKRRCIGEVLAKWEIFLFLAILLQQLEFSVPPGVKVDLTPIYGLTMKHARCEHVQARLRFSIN
# How it was run: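 Inhibition was calculated relative to 57 uM furafylline (full inhibition). The reaction used human CYP1A2 at 20nM with Luciferin-ME at its Km, 100uM, driven by an NADPH-regenerating system for 60 min at room temperature.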
# [4] = NFAT Signaling Pathway (AID 444); settings: Jurkat NFAT-bla M1, carbachol, beta-lactamase ratio, 5 h; at 7.69 µM (top of the series) unless noted;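 further: carbachol stimulus at about its EC50 of 1 µM final; on the % scale 0 is the no-effect control and ±100 the full control effect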
# How it was run: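 Read-out: CCF4 FRET ratio (460 nm/530 nm) after 1 h RT dye loading, used for %activity and AC50 from titration series. Cells: Jurkat NFAT-β-lactamase/M1 line, treated with compound plus 1 uM carbachol for 5 h, 37 °C.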
# [5] = Stat Signaling Pathway (AID 446); settings: ME-180 SIE beta-lactamase reporter, IL-6 stimulated, 5 h; at 7.69 µM (top of the series) unless noted;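 further: ME-180 cervical cancer cells given 40 pM IL-6 alongside compound; SIE-controlled beta-lactamase reporter measured as 460/530 nm FRET emission ratio; on the % scale 0 is the no-effect control and ±100 the full control effect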
# How it was run: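 IL-6/STAT signaling read in ME-180 cells via an SIE beta-lactamase reporter. Stimulus was 40 pM IL-6 (its AC50) for 5 hrs, so both activation and inhibition register.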
# [6] = target: Glucocorticoid receptor (Homo sapiens) (UniProt P04150); experiment: GR-GFP Redistribution (AID 450;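 active means compounds whose dose series gives a full or clear partial fitted curve of increased nuclear translocation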; further: potency means the concentration at half of the fitted maximal effect); settings: U2OS GR-GFP nuclear translocation, laser cytometry, 2 h
# Chain of Glucocorticoid receptor (Homo sapiens) (P04150 whole entry, looked up, the tested form may be a part): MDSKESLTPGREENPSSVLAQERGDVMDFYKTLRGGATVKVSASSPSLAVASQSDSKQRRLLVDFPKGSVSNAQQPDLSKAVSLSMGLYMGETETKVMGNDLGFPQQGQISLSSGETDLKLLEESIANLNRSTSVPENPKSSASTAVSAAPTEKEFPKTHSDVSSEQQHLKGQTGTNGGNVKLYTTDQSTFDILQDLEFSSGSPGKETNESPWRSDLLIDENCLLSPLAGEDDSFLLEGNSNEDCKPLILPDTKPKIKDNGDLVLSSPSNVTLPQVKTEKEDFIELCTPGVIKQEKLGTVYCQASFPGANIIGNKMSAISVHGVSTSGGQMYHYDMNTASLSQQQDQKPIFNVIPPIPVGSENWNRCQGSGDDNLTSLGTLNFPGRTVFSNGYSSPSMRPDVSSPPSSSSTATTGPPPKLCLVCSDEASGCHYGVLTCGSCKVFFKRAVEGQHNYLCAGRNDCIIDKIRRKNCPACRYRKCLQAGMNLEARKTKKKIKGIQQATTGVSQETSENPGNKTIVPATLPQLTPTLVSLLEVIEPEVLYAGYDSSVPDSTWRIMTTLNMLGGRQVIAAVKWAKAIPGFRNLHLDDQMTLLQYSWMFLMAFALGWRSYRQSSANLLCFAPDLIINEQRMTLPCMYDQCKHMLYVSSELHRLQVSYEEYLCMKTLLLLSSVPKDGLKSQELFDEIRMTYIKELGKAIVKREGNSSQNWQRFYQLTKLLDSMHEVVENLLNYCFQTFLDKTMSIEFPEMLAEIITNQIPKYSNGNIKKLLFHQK
# [7] = target: Glucocorticoid receptor (Homo sapiens) (UniProt P04150); experiment: GR-EFC Redistribution (AID 451; calls by dose curve; further: potency means the concentration at half of the fitted maximal effect); settings: CHO-K1 GR-EFC translocation, beta-gal luminescence, 2 h
# How it was run: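 Translocation of GR-ED fusion to nuclear EA restores b-gal, read by luminescence after 1 h room-temperature detection. Engineered CHO-K1 biosensor cells, 1,000/well, exposed 2 h at 37 C to titrations up to 46 uM final.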
# [8] = target: Mitogen-activated protein kinase 10 (Mus musculus) (UniProt Q61831); experiment: JNK3 AlphaScreen Assay (AID 530); settings: JNK3 lysate, c-Jun phosphorylation; series mostly up to 11.4 µM;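 further: kinase came from lysate of stimulated human HepG2 cells; signal reports phosphorylation of biotinylated GST-cJun 1-79 at Ser73 with 10 µM ATP; on the % scale 0 is the no-effect control and ±100 the full control effect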
# How it was run: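 Room-temperature AlphaScreen kinase assay; pre-activated HepG2 lysate as JNK3 source, biotin-GST-cJun(1-79) substrate, 10 uM ATP, compound 15 min preincubation.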
# [9] = target: 3',5'-cyclic-AMP phosphodiesterase 4B (Homo sapiens) (UniProt Q07343); experiment: qHTS Assay for Inhibitors of PDE-IV (AID 607; active means well fitted activation curve with a large enough effect in the main read-out, with a control signal flat, not every such curve was filed as active; further: % of control where 0% means no effect); settings: HEK293 ACTOne CNG channel cells, membrane potential fluorescence; series mostly up to 22.9 µM
# Chain of 3',5'-cyclic-AMP phosphodiesterase 4B (Homo sapiens) (Q07343 whole entry, looked up): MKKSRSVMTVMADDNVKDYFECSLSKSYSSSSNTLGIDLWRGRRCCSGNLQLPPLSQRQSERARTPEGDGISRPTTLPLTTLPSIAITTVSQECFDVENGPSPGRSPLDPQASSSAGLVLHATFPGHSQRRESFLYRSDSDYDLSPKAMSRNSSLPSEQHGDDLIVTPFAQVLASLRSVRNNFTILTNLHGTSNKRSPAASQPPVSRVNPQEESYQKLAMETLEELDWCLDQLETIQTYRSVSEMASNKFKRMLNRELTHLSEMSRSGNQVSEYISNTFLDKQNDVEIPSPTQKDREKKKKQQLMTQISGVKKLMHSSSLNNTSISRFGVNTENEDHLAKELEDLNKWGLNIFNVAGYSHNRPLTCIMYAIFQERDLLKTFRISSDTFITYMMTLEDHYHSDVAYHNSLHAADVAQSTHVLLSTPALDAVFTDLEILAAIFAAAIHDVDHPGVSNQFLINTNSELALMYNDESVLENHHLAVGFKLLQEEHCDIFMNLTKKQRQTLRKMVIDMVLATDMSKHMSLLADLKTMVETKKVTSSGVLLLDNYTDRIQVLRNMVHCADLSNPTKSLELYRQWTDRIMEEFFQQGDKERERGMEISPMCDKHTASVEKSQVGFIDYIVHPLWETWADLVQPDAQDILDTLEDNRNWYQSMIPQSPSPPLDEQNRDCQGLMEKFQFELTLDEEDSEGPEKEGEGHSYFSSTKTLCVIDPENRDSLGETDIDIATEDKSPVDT
# How it was run: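 Live HEK293 cells with a modified cyclic nucleotide-gated (CNG) channel report intracellular cAMP via membrane-potential dye fluorescence (ex 535/em 590 nm). Endogenous PDE-IV was targeted. Compounds were tested at up to 22.9 uM final; RO 20-1724 100 uM served as control.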
# [10] = qHTS Assay for Identification of Small Molecule Agonists for Hypoxia Response Element Signaling Pathway (AID 914; active means well fitted activation curve with a large enough effect in the signal ratio, with a control signal flat, not every such curve was filed as active; the % refers to the signal ratio; further: % of control where 0% means no effect); settings: ME-180 (cervical carcinoma) HRE-bla reporter, beta-lactamase ratio, CoCl2, 17 h; activation: stronger effect = higher value
# How it was run: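 Compounds in a titration series were added to ME-180 reporter cells alongside an EC50 level of CoCl2. After 17 hours, beta-lactamase activity was read as the 460nm/530nm emission ratio of CCF4, giving AC50 values.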
SMILES,Potency [1] [µM],"activity change, negative = inhibition [2] [%]",Potency [3],"activity change, negative = inhibition [4] [%]","activity, negative = inhibition [5] [%]",Potency [6] [µM],Potency [7] [µM],Potency [8],Potency [9],activation [10] [%],"activity change, negative = inhibition [3]"
O=C(NCCO)c1ccc(Cl)cc1,> 11.4,-0.923,3.98 µM (active),9.91,15.2,> 46,> 9.22,inactive,inactive,9.98,–
Cn1cnc([N+](=O)[O-])c1Sc1nc(N)nc2c1ncn2Cc1ccccc1,> 11.4,0.181,3.16 µM (active),-1.11,1.04,> 46,> 9.22,inactive,inactive,-1.88,–
COC(=O)[C@]1(C)CCC(c2ccc(C)cc2)=C(CC(=O)O)C1,> 11.4,-2.42,–,-1.89,2.79,> 46,> 9.22,inactive,inactive,4.66,-8.4% [at 2.29 µM]
O=C(O)c1ccc(CNCc2ccccc2)cc1,> 11.4,-3.63,inactive,-2.06,15.5,> 46,> 9.22,inactive,inactive,4.76,–
Nc1nc(N)c2nn(-c3ccc(C(=O)O)cc3)nc2n1,> 11.4,-3.5,–,6.6,-0.747,> 46,> 9.22,–,inactive,–,-13.4% [at 2.29 µM]
